# Most compounds without a hit are left out; they make up all but 1.6% or so of the library.
# DSG3 Ab inh – inhibitors of pemphigus antibody binding to DSG3, primary screen, biochemical, bead-based, flow cytometry, scFv-GFP. Desmoglein-3 (Homo sapiens), P32926. DSG3-coupled beads, scFv-anti-DSG3-GFP binding; stronger effect = lower value. binding (percent of control), % at 10 µM. 0.48% of 310,000 active;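 active means binding more than 3 SD below its plate's average and above zero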;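 further: hits lower antibody fragment binding to DSG3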
# PREPL inhibitor – PREPL enzyme inhibitors, primary screen, biochemical, fluorescence polarization. recombinant PREPL, fluorescence polarization activity-based probe. inhibition, % at 5.96 µM. 0.68% of 320,000 active;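 further: 0% = enzyme with DMSO and 100% = wells lacking enzyme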
# VLA-4 inh – inhibition in human VLA-4 binding assay, primary screen, VLA-4 allosteric modulator project, MLPCN library, flow cytometry, VLA-4 expressing cells; ligand binding flow cytometry; inhibition, % (about 7 µM as worked out from the volumes in the protocol); 0.2% of 330,000 active; AID 2557, 2010; Integrin alpha-4 (Homo sapiens), P13612; in the data active means inhibition above about 50%
# Target sequence (P13612 whole entry, looked up): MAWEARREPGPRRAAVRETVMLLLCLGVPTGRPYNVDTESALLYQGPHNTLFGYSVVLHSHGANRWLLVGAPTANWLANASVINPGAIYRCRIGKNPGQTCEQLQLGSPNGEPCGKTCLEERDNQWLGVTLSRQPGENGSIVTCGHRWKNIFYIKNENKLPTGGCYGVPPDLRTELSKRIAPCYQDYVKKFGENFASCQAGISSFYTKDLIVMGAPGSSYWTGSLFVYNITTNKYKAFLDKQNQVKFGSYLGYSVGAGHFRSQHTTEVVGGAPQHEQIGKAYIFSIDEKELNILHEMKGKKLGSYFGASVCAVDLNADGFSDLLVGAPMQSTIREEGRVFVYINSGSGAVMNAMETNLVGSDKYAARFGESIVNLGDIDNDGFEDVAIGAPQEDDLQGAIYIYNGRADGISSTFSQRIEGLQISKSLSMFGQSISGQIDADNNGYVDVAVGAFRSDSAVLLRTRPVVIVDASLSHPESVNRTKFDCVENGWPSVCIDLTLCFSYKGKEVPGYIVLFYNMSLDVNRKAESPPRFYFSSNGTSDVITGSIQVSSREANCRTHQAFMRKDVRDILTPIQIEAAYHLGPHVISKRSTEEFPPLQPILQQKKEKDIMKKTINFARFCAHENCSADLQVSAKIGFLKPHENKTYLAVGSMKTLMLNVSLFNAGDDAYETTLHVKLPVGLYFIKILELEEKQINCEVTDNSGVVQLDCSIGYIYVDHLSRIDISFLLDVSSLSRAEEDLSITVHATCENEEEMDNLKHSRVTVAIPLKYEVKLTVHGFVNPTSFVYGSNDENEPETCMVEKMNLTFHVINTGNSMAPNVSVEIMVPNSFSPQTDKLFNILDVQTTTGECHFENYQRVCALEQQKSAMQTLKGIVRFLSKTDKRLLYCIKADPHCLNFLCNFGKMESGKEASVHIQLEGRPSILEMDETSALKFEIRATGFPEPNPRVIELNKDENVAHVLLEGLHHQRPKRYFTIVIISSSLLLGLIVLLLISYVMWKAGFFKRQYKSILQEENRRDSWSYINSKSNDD
# GASC-1 inh – inhibitors of GASC-1 histone demethylase, primary screen, biochemical, fluorescence, DELFIA europium | Lysine-specific demethylase 4C (Homo sapiens), Q9H3R0 | GST-JMJD2C(1-420) H3K9me3 demethylation | inhibition, % at 2.35 µM | 0.069% of 330,000 active;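 active means more than half of a compound's replicate wells show inhibition beyond 50%, single wells judged on their own value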;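 further: signal counts dimethyl H3K9 product captured on neutravidin plate; 0% = median of DMSO wells and 100% = 0.3 times that DMSO median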
# GRK2 aptamer HTS – compounds blocking aptamer binding on GRK2 – biochemical, human GRK2, bead flow cytometry, HTS, primary screen. FAM-aptamer displacement from GRK2. inhibition of aptamer binding, % at 10 µM. 0.59% of 330,000 active;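 active means inhibition of aptamer binding above 40%, roughly 3 SD of noise, on plates passing a quality check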;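 further: median bead fluorescence of bound FAM aptamer so fluorescent compounds give negative values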
# PREPL inh cf – human PREPL enzyme inhibitors, confirmation, biochemical, fluorescence polarization; shares compounds with PREPL inhibitor; recombinant PREPL, fluorescence polarization activity probe; inhibition, % at 5.96 µM; 67% of 2,000 active; AID 2803, 2010;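 further: 0% = protein with DMSO and 100% = wells lacking protein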
# * = called active by the depositor; i = inactive; ? = inconclusive; . = not tested or not shown. Unless noted, no stated cut-off is given here; in the data, active means inhibition above about 43%; inactive means the rest.
SMILES,DSG3 Ab inh,PREPL inhibitor,VLA-4 inh,GASC-1 inh,GRK2 aptamer HTS,PREPL inh cf
Cc1ccccc1OCC(=O)OCC(=O)NCCNC(=O)COC(=O)COc1ccccc1C,103.8,3.3,1.3,-18.3,0.0,.
COc1ccc(Nc2c3ccccc3nc3ccccc23)cc1,108.6,46.8*,-2.9,2.5,0.0,44.8*
N#Cc1ccc(CSc2nnc(-c3cccnc3)n2-c2ccccc2)cc1,101.5,46.0*,7.4,-7.0,0.0,41.2
CCOc1cc(/C=N/NC(=O)COc2ccc(C)cc2)ccc1OC(=O)c1cccs1,97.0,19.1,10.3,-6.8,2.0,.
COc1ccc(OC)c(CC(NC(C)=O)C(=O)NC2CCN(c3nc(OC)nc(OC)n3)CC2)c1 (stereo not drawn),95.5,-6.9,15.9,-8.8,4.0,.
O=C(Nc1nncs1)c1cc(S(=O)(=O)N2CCCCC2)ccc1Cl,90.7,-2.2,29.6,-35.9,1.0,.
CCCS(=O)(=O)N1CCN(S(=O)(=O)c2ccccc2)CC1,109.7,7.6,-6.0,2.0,1.0,.
O=C(NCCCN1CCCC1)Nc1ccc(F)cc1,114.1,8.9,-5.2,-11.0,18.0,.
O=C(Nc1ccc(NC(=O)N2CCN(c3ccccc3O)CC2)cc1)N1CCN(c2ccccc2O)CC1,53.9*,55.9*,-0.1,2.7,0.0,51.7*
C#CCOCCOCCOCCNc1nc(N2CCN(C(=O)[C@H](Cc3ccc(O)cc3)n3cc([C@@H](N)C(C)CC)nn3)CC2)nc(N2CCN(C(=O)[C@H](Cc3cc4ccccc4[nH]3)n3cc([C@@H](N)C(C)CC)nn3)CC2)n1 (stereo partly drawn),114.2,46.5*,1.6,-47.1,0.0,41.3
O=C1c2c(O)ccc(O)c2C(=O)c2c(NCCNCCO)ccc(NCCNCCO)c21,101.0,101.5*,0.0,.,99.0*,98.2*
CN(C)S(=O)(=O)c1cccc(NC(=O)/C=C/c2ccc(S(=O)(=O)N3CCOCC3)cc2)c1,?,-10.5,2.3,-4.2,0.0,.
CC(C)C(NC(=O)c1c(F)cccc1F)C(=O)N1CCN(c2ncccn2)CC1 (stereo not drawn),.,2.2,-2.4,-0.6,0.0,.
Cc1ccc(C#N)c(SCCN2CCCCC2)n1,103.2,.,10.1,9.3,1.0,.
CCCCN1C(=N)N([C@@H](CCC)CN2CCC[C@H]2CN2C(N)=NC[C@H]2CC(C)C)C[C@H]1Cc1ccccc1,114.6,48.3*,1.0,.,0.0,49.3*
O=C(Nc1ccc(N2CCOCC2)cc1)c1cccc2ccccc12,.,1.8,3.9,-2.1,2.0,.
O=C(CN1C(=O)/C(=C/c2cccc(Br)c2)SC1=S)N1CCCC1,102.9,-3.5,3.7,2.9,1.0,.
CCCCn1c(CCc2ccccc2)nc2cc3[nH]c(=O)c(C(C)C)nc3cc21,.,43.5*,-10.3,-0.7,3.0,38.4
CC(C)NC(=O)c1sc(=S)n2c1[nH]c(=O)c1ccc(C(=O)NCCc3ccc(Cl)cc3)cc12,124.9,70.5*,-3.2,1.0,0.0,80.0*
O=C(O)/C=C\C(=O)Nc1ccc(N2CCN(c3ccc(F)cc3)CC2)cc1,87.7,51.1*,2.1,-35.7,5.0,25.4
COc1ccc(-n2nc3c(N4CCC(C(=O)NCCc5ccccc5C)CC4)nnc(C)c3c2C)cc1,116.4,51.9*,7.0,5.5,0.0,37.4
COc1ccc(C2=NOC(C(=O)Nc3ccc(C(C)=O)cc3)C2)cc1OC (stereo not drawn),104.0,2.4,9.3,-11.0,4.0,.
COc1ccc(C)cc1Nc1n[n+](-c2ccccc2)c(-c2ccc(OC)c(OC)c2OC)s1,110.7,53.4*,-2.7,4.8,0.0,60.2*
c1ccc(CCNc2nc(-c3ccccn3)nc3ccccc23)cc1,120.2,73.5*,-5.3,-6.4,0.0,76.8*
O=C(CN1C(=O)NC2(CCCC2)C1=O)Nc1ccc(Cl)cc1C(F)(F)F,104.0,-6.3,-1.2,9.9,0.0,.
SMILES,DSG3 Ab inh,PREPL inhibitor,VLA-4 inh,GASC-1 inh,GRK2 aptamer HTS,PREPL inh cf
CC1CC(C)CN(C(=O)C(Cc2ccccc2)n2cccc2)C1 (stereo not drawn),98.6,-3.8,5.7,-7.2,0.0,.
COCc1cc(C)nc(SCC(=O)Nc2ccccc2N2CCOCC2)c1C#N,.,15.1,-3.5,12.9,4.0,.
Cc1ccn2c(Nc3ccccc3C)c(-c3ccccn3)nc2c1,101.2,51.9*,1.5,-25.7,1.0,40.6
O=C(/C=C/c1cccc([N+](=O)[O-])c1)NCCSc1ccccc1,107.1,46.2*,2.9,6.9,1.0,41.4
CCc1cc(CC)c(/C=N/NC(N)=O)c(CC)c1/C=N/NC(N)=O,94.2,-11.0,-6.8,-22.6,0.0,.
COc1cccc(N2CCN(Cc3nc4ccccc4c(=O)[nH]3)CC2)c1,107.8,48.5*,5.1,-2.3,0.0,39.4
COc1ccc(NC(=O)C2CCN(C(=O)Cc3ccccc3)CC2)c(OC)c1,98.8,7.5,5.7,-7.5,0.0,.
CNC(=O)COC(=O)/C=C/c1cn(-c2ccccc2)nc1-c1ccc2c(c1)OCCO2,114.3,2.2,3.3,-3.0,1.0,.
Cc1ccc(Nc2nnc(SC/C(O)=C(\C#N)c3nc4ccccc4[nH]3)s2)c(C)c1,83.5,48.8*,-10.0,10.5,7.0,41.1
CN1CCN(CCCNCc2cn(CCC#N)c3ccccc23)CC1,98.1,49.1*,-11.2,-11.0,0.0,31.1
O=C(CCn1ccc2ccccc21)Nc1ccc(N2CCOCC2)cc1,.,44.6*,17.5,5.4,1.0,38.3
C#CCOCCOCCOCCNc1nc(N2CCN(C(=O)[C@H](Cc3cc4ccccc4[nH]3)n3cc([C@@H](N)C(C)CC)nn3)CC2)nc(N2CCN(C(=O)[C@H](Cc3cc4ccccc4[nH]3)n3cc([C@@H](N)Cc4ccc(O)cc4)nn3)CC2)n1 (stereo partly drawn),.,57.6*,-10.0,11.7,0.0,56.6*
Cc1cc(C)n(-c2nc3ccccc3nc2N2CCN(S(=O)(=O)c3ccc(F)c(C)c3)CC2)n1,110.7,18.3,8.3,-1.6,3.0,.
CN1c2ccsc2/C(=N/Nc2ccc(F)cc2)CS1(=O)=O,89.7,57.2*,11.8,-6.5,4.0,34.2

# Screening results as filed in PubChem.
